A short description of assay [1]: CCTE_Shafer_MEA_dev_active_electrodes_number: CCTE's Neural Network Formation Assay for Number of Active Electrodes, Shafer Lab (AID 2284040; active = hit-call score of the fitted dose curve at least 0.9, where 1 is the maximum;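 as to AC50: potency for loss of active electrodes versus DMSO so lower counts are hits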). In outline:
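Counts electrodes per well firing at least 5 spikes/min, recorded on days 5, 7, 9 and 12 in rat cortical cultures dosed continuously from plating (treatment refreshed DIV 5, 9). Value is the area under the curve over recordings, fitted downward relative to DMSO.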

The target of assay [2] is Estrogen receptor (Homo sapiens) (UniProt P03372). The assay can be described thus: CCTE_Deisenroth_AIME_384WELL_LUC_Shift: CCTE's 384-well Estrogen Receptor Transactivation Assay with AIME metabolic competence data shift (ERTA luciferase; difference in metabolism positive and negative), Deisenroth Lab (AID 2284041).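 Also: shift is response with S9 minus without S9 so positive means metabolism raised ER signal.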 The procedure, abridged: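 Chemicals (0.002–200 uM, 10 points) pre-incubated 2 h with alginate-encapsulated induced male Sprague Dawley rat liver S9 or S9-free, then medium applied 24 h to VM7Luc4E2 cells; luciferase. Endpoint is per-concentration difference, S9-positive minus negative.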
Chain of Estrogen receptor (Homo sapiens) (P03372 whole entry, looked up): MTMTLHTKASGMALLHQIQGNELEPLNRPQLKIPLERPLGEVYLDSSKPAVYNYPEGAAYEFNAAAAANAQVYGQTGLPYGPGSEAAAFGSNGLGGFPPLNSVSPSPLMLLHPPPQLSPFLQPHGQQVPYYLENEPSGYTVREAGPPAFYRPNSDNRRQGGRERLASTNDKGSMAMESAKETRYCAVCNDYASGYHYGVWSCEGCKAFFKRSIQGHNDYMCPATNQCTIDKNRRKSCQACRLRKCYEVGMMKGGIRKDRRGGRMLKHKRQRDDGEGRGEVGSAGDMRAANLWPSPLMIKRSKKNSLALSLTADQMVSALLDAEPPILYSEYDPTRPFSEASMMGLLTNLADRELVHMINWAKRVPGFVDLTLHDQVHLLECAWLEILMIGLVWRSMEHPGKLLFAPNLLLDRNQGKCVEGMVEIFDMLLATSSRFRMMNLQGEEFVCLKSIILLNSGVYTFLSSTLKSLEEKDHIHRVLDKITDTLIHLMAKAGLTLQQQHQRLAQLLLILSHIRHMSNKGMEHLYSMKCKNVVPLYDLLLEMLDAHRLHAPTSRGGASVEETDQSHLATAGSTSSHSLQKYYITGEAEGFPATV

The nature of assay [3]: CCTE_Shafer_MEA_dev_burst_rate: CCTE's Neural Network Formation Assay for Burst Rate, Shafer Lab (AID 2284042).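 As to AC50: potency for loss of burst rate below DMSO control.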 In outline: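 Exposure ran continuously over 12 days of network development in rat cortical cultures, with compound refreshed during full media changes on DIV 5 and 9. Single-electrode bursts per recording time, well-mean over active electrodes, trapezoidal AUC across days 5–12, fitted downward relative to DMSO.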

The nature of assay [4]: CCTE_Shafer_MEA_dev_bursting_electrodes_number: CCTE's Neural Network Formation Assay for Number of Bursting Electrodes, Shafer Lab (AID 2284043; active = hit-call score of the fitted dose curve at least 0.9, where 1 is the maximum;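 as to AC50: potency is for loss of bursting electrodes relative to DMSO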). The procedure, abridged:
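Rat cortical primary neurons, 48-well MEA, 16 electrodes/well; dosing DIV 0–12, re-dosed with full media change DIV 5, 9. Recordings DIV 5/7/9/12, AxIS adaptive spike detector; bursting electrode = ≥1 burst/2 min. AUC across days; loss of signal vs DMSO.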

The nature of assay [5]: CCTE_Shafer_MEA_dev_per_burst_interspike_interval: CCTE's Neural Network Formation Assay for Burst Interspike Interval, Shafer Lab (AID 2284044).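 Also: mean spike spacing inside bursts as AUC over recordings on days 5 7 9 12.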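 As to AC50: potency for a decrease of within-burst interspike interval below DMSO level.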 In outline: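 Primary rat cortical neurons on 48-well MEA plates, exposed from day 0 through day 12, treatment renewed at DIV 5 and 9. Within-burst interspike interval recorded days 5, 7, 9, 12, well-averaged, summarised as AUC; negative fit versus DMSO.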

Assay [6] can be described thus: CCTE_Shafer_MEA_dev_burst_duration_mean: CCTE's Neural Network Formation Assay for Mean Burst Duration, Shafer Lab (AID 2284045). The procedure, abridged:
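Rat cortical cultures, 1.5 x 10^5 cells/well with laminin drop; continuous dosing days 0–12, media plus treatment refreshed DIV 5, 9. AxIS adaptive spike detection; mean single-electrode burst duration, AUC over four recordings, negative direction vs DMSO.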

Assay [7] is described as follows: CCTE_Shafer_MEA_dev_network_spike_number: CCTE's Neural Network Formation Assay for Number of Network Spikes, Shafer Lab (AID 2284048).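 Also: synchronized bursts across electrodes counted on days 5 7 9 12 and integrated as AUC.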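 As to AC50: fit as a loss of signal meaning fewer network spikes than DMSO.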 The procedure, abridged:
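Rat cortical primary cultures on 48-well MEA (16 electrodes/well); continuous exposure DIV 0–12, full medium and treatment exchange DIV 5, 9. Readout: network spike count, AxIS adaptive detection, recordings DIV 5/7/9/12 collapsed to AUC; loss-of-signal fit, DMSO baseline.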

Assay [8] in a line: CCTE_Shafer_MEA_dev_network_spike_peak: CCTE's Neural Network Formation Assay for Mean Number of Electrodes in Network Spike, Shafer Lab (AID 2284049).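 As to AC50: fitted for loss of signal meaning fewer electrodes in network spikes than DMSO.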 In outline: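 Network-spike peak electrode count from recordings on days 5, 7, 9 and 12 was combined as trapezoidal area under the curve. Rat cortical cultures were treated continuously from plating, with compound renewed at each feed (DIV 5, 9); fits versus DMSO.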

Assay [9] can be described thus: CCTE_Shafer_MEA_dev_spike_duration_mean: CCTE's Neural Network Formation Assay for Mean Spike Duration, Shafer Lab (AID 2284051).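 As to AC50: potency for a decrease in mean network spike duration versus DMSO.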 The procedure, abridged: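 Spontaneous activity was recorded on days 5, 7, 9 and 12 from rat cortical cultures grown on microelectrode arrays and dosed continuously from day 0, with media and compound renewed after the DIV 5 and 9 recordings. Network-spike duration was collapsed by area under the curve.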

A further assay relates to DIO2 (gene 1734). The assay can be described thus: CCTE_GLTED_hDIO2: CCTE's human Deiodinase 2 (DIO2) Inhibition Assay, Great Lakes Toxicology and Ecology Division (GLTED) Lab (AID 2284050; active = hit-call score of the fitted dose curve at least 0.9, where 1 is the maximum). The procedure, abridged:
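Iodide released by human deiodinase 2 over 3 h with test chemical, measured spectrophotometrically via Sandell-Kolthoff cerium/arsenic reaction. Run n=3; inhibition referenced to DMSO.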

Several values for one entry are separate records, joined by “and”; a condition that tells them apart may be missing. Equal values may be shown once. Results filed as inconclusive are left out. Some compounds were tested as several samples or in several runs, with calls that do not always agree. Activity calls are given as the source filed them. The calls were made as follows, unless noted: active = hit-call score of the fitted dose curve at least 0.9, where 1 is the maximum; inactive = score below 0.9.

As a reminder, the AC50 is the concentration at which the activity in the assay is half-maximal. For `O=S1OCC2C(CO1)C1(Cl)C(Cl)=C(Cl)C2(Cl)C1(Cl)Cl` (stereo not given), the AC50 in [1] is 8.87 µM (active); in assay [3], 8.87 µM (active); in assay [4], 8.62 µM (active); in assay [7] it was 5.95 µM (active); in assay [8] it was 8.02 µM (active); in [9], 8.4 µM (active). Besides, the outcome in assay [2], in assay [5] and in [6] was inactive.
Consider `CC(C)N(C(=O)COc1nnc(C(F)(F)F)s1)c1ccc(F)cc1`, for which the compound was called inactive in assay [1], in assay [2], in assay [3], in assay [4], in assay [5] and in [6]. Also, the compound was classed as inactive in assay [7], in assay [8] and in [9]. The concentration at half-maximal activity (AC50) in [4] was 24.5 µM (active); in [8] it was 23.3 µM (active); in assay [9], 24.5 µM (active).
Turning to `O=[N+]([O-])/N=C1\NCCN1Cc1ccc(Cl)nc1`, the result in assay [1], in [3], in assay [4], in assay [5], in assay [6] and in [7] was inactive. The result in [8] and in [9] was inactive.
As for `Oc1cc(Cl)ccc1Oc1ccc(Cl)cc1Cl`, the AC50 in [1] was 9.79 µM (active); in assay [3] it was 8.47 µM (active); in assay [4] it was 9.29 µM (active); in [5], 16 µM (active); in assay [8], 9.85 µM (active); with DIO2 (gene 1734) it was 84 µM (active). Moreover, the AC50 in assay [9] is 10 µM (active). For the same compound, the call in assay [6] and in assay [7] was inactive.
Turning to `CNC(=O)/C=C(\C)OP(=O)(OC)OC`, the result in assay [2] was inactive.
In the case of `Clc1ccccc1-c1nnc(-c2ccccc2Cl)nn1`, the outcome in assay [2] was inactive.
`CCC(C)(NC(=O)c1cc(Cl)c(C)c(Cl)c1)C(=O)CCl` (stereo not given): the AC50 in the assay on DIO2 (gene 1734) is 13.2 µM (active).
For the compound `CCOCN(C(=O)CCl)c1c(C)cccc1CC`, the outcome in assay [2] was inactive. Besides, the half-maximal activity concentration (AC50) in the assay on DIO2 (gene 1734) was 58.9 µM (active).
`O=S(=O)(O)C(F)(F)C(F)(F)C(F)(F)C(F)(F)C(F)(F)C(F)(F)C(F)(F)C(F)(F)F`: the AC50 was 50 µM (active) in assay [1]; 3.81 µM (active) in assay [3]; 43.1 µM (active) in [4]; 50 µM (active) in assay [8]; 95 µM (active) [middle of 4 runs] in the assay with DIO2 (gene 1734); 50 µM (active) in assay [9]. Also, the result in assay [1], in assay [3], in assay [4], in assay [5], in assay [6] and in [7] was inactive. The compound was called inactive in assay [8] and in [9].
Regarding `C[C@H]1[C@H](c2ccc(Cl)cc2)SC(=O)N1C(=O)NC1CCCCC1`, the result in assay [2] was inactive.
Turning to `Oc1ccc(Cl)cc1Cc1ccccc1`, in the assay with DIO2 (gene 1734), the half-maximal activity concentration (AC50) was 132 µM (active).
As to `CC1(c2ccc(Oc3ccccc3)cc2)OC(=O)N(Nc2ccccc2)C1=O` (stereo not given), the AC50 was 4.84 µM (active) in assay [1]; 7.84 µM (active) in assay [3]; 4.99 µM (active) in [4]; 7.68 µM (active) in assay [5]; 3.39 µM (active) in assay [7]; 5.73 µM (active) in [8]. Moreover, the AC50 in assay [9] was 3.17 µM (active). The outcome in assay [6] was inactive.
In the case of `CC(C)(C)C(O)/C(=C\c1ccc(Cl)cc1Cl)n1cncn1` (stereo not given), the result in assay [2] was inactive.
Consider `CNC(=O)Oc1cccc(N=CN(C)C)c1`, for which the outcome in assay [2] was inactive.
As to `CCC(C)Nc1c([N+](=O)[O-])cc(C(C)(C)C)cc1[N+](=O)[O-]` (stereo not given), the AC50 in [2] was 8.77 µM (active).
On to `CNC(=O)CSP(=S)(OC)OC`, for which the AC50 in [1] is 77.4 µM (active) and 18.9 µM (active); in assay [3], 78.2 µM (active); in assay [4] it was 66.4 µM (active) and 21.9 µM (active); in assay [8], 50 µM (active) and 15 µM (active); in assay [9], 50 µM (active). For the same compound, the result in [3], in assay [5], in [6], in assay [7] and in assay [9] was inactive.

These data come from PubChem BioAssay (EPA / NIEHS).
